SW480 rereplic: induces DNA re-replication in SW480 colon adenocarcinoma cells; Potency, µM (highest dose often 46.1 µM), hits mostly activators; SW480 DNA re-replication, Hoechst DNA content imaging, 48 h; actives 1.8% (n = 340,000); further: nearly all actives have a fitted effect of over 55% in size
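Per well, 250 cells were exposed to pinned compound for 48 hr. Nuclear DNA was visualised with Hoechst (40 min, 37 C) and total object intensity recorded by fluorescence scanning.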
KB-3-1 tox: kills parental KB-3-1 adenocarcinoma cells | KB-3-1 viability, CellTiter-Glo ATP luminescence, 72 h | Potency, µM (titrated, usually from 46.1 µM), actives largely listed as cytotoxic | actives 1.4% (n = 400,000) | AID 1347075; further: nearly all actives have a fitted effect of over 60% in size
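Parental KB-3-1 viability, qHTS format: 72 h compound exposure, 37 °C; CellTiter-Glo; media-only wells and DMSO plates as controls; concentration-effect fits on corrected data.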
KB-V1 MDR tox: kills drug-selected multidrug resistant KB-V1 cells. Potency, µM (highest dose often 46.1 µM), usual class: cytotoxic. actives 3.4% (n = 400,000). KB-V1 MDR cells viability, CellTiter-Glo, 72 h; further: nearly all actives have a fitted effect of over 60% in size
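Readout: CellTiter-Glo luminescence, 10 min after addition. Cells: KB-V1 MDR subline, 72 h at 37 degrees C with compound. Analysis: corrected, normalized data fitted to concentration-effect curves.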
TSG101-PTAP inh: blocks PTAP/TSG101 interaction to inhibit HIV-1 budding; Q99816; 340,000 tested, under 10 active; Fluorescence polarization, FITC-PTAP peptide / Tsg101 binding; Potency, µM (top dose mostly 115 µM), hits mostly inhibitors; active means well fitted inhibition curve with a large enough effect in the main read-out, with a control signal flat, not every such curve was filed as active; inconclusive means small, poorly fitted or top-dose-only effect, or effect the other way, or a change in a side signal; inactive means no such curve, though single readings can be large or run the other way
Target sequence (Q99816 whole entry, looked up): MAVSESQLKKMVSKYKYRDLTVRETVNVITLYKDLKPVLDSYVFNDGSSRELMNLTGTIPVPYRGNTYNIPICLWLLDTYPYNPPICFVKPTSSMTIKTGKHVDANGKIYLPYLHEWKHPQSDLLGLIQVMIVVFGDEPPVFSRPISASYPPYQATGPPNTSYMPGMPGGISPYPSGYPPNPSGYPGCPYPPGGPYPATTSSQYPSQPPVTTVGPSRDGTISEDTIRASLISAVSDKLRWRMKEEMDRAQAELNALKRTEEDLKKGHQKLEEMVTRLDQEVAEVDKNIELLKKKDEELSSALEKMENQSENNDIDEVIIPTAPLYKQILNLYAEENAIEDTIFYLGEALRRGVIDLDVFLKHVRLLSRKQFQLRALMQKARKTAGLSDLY
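Compounds were pin-transferred onto Tsg101 binding domain (10 uM final) in HEPES pH 7.5 buffer, then FITC-PTAP peptide was added at 50 nM final. After 20 min at RT, polarization reported peptide displacement across a qHTS concentration series.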
MCF10A rereplic: induces DNA re-replication in MCF 10a normal breast cells | MCF 10A DNA re-replication, Hoechst nuclear intensity, 48 h | Potency, µM (doses to about 46.1 µM), actives largely listed as activators | actives 2.9% (n = 350,000); further: nearly all actives have a fitted effect of over 50% in size
PINK1 expr mod: modulators of PINK1 expression. actives 0.2% (n = 410,000). Potency, µM (highest dose often 76.6 µM), actives largely listed as activators. PINK1 immunofluorescence, high-content cytometry, 24 h; active means well fitted activation curve with a large enough effect; inconclusive means small, poorly fitted or top-dose-only effect; cell line not stated here; further: nearly all actives have a fitted effect of over 65% in size
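A stable cell line was treated with compounds at 5 concentrations for 24 hours, with CCCP as control. PINK1 levels and mitochondrial localization were measured by immunofluorescence with mitochondrial, cell and nuclear markers after fixation, read by laser-scanning cytometry.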
Numbers stand for hits; - = inactive; ? = inconclusive; . = no result shown; ! = not confirmed by another sample; [ ] = another dose, or the depositor's remark. This is a sample that favours compounds with a hit; in the whole collection about 6.8% have one here. Unless noted, the call rests on the fitted dose curve; in most records, active means well fitted curve in the direction sought with a large enough effect; inconclusive means small, poorly fitted or top-dose-only effect, or another doubt; inactive means no such curve, though single readings can be large; an effect the other way counts as inactive or inconclusive.

SMILES	SW480 rereplic	KB-3-1 tox	KB-V1 MDR tox	TSG101-PTAP inh	MCF10A rereplic	PINK1 expr mod
COc1ccc2c(c1)-c1nc(-n3ncc(C(=O)NCc4cccc(C)n4)c3C3CC3)ncc1CC2	.	.	.	.	.	-
CC(CC(=O)c1cccs1)CC(=O)c1cccs1	16µM	-	-	-	18µM	-
COc1cccc(-c2cc(NC=O)c3ncc(-c4cccc(C(=O)N(C)C)c4)n3c2)c1	.	?	?	.	.	-
Cc1nc(-c2cccc(NC(=O)Nc3ccc([N+](=O)[O-])cc3)c2)no1	.	?	-	.	.	?
CC1CCCCC1NC(=O)/C(C#N)=C/c1ccc(F)c(F)c1 (stereo not drawn)	?	?	-	-	-	-
CC(=O)Nc1c(Cl)cc2c(c1Cl)Cc1cc(C#N)ccc1-2	-	1.2µM	0.92µM	-	-	-
Nc1c(-c2nc(-c3ccccc3)cs2)c2ccccn2c1C(=O)c1ccc2c(c1)OCO2	.	?	?	.	.	-
COc1ccc(OC)c(N(CC(=O)N2CCC(C)CC2)S(=O)(=O)c2ccccc2)c1	-	-	7.3µM	-	-	-
CCOC(=O)/C=C/C(=O)Nc1ccc(S(=O)(=O)Nc2c(C)cc(C)cc2C)cc1	?	?	-	-	16.4µM	-
CCN(CC)C(=O)c1sc2nc(-c3cccs3)cc(-c3ccc(Cl)cc3)c2c1N	13µM	-	-	?	?	-
CCc1cccc2c(C(=O)COC(=O)c3c(C)noc3C)c[nH]c12	?	-	?	-	23µM	-
CCc1cc(C(=O)Nc2cc(S(=O)(=O)N(CC)CC)ccc2N2CCN(C)CC2)sc1C	-	-	-	-	-	-
CC(=O)Nc1nc2ccc(S(=O)(=O)N3CCCC3)cc2s1	-	-	-	-	-	-
CCOc1ccc(S(=O)(=O)NCC(c2ccc(N(C)C)cc2)N2CCCC2)cc1 (stereo not drawn)	.	-	-	.	.	-
CCCCNS(=O)(=O)c1ccc(NS(=O)(=O)c2c(C)cc(C)cc2C)cc1	?	-	-	-	4.6µM	-
CN(C)S(=O)(=O)N1CCC(Oc2cccc(C(=O)NC3CCCCCC3)c2)CC1	-	-	1.3µM	-	?	-
COCCn1c(SCC(=O)NCCCN2CCCC2=O)nc2sc3c(c2c1=O)CCCC3	-	-	21µM	-	-	-
N=C1C(c2ccccc2)=C(O)CN1c1ccccc1	-	-	-	-	-	-
CCOC(=O)C[C@H]1c2ccccc2S(=O)(=O)N1Cc1cccc(C(F)(F)F)c1	-	16.4µM!	10.3µM!	-	?	-
CCOC(=O)[C@]12CCCC=C1N(Cc1cccc3ccccc13)C(=O)[C@H](CC(=O)NCc1cccc(C(F)(F)F)c1)C2	.	-	-	.	.	-
CCCCC1CCC(C(=O)N2CC(=O)Nc3ccc(C)cc3C2c2ccc(F)cc2)CC1 (stereo not drawn)	.	-	?	.	.	-
O=C(NCc1ccco1)c1cccc(NC(=O)c2ccco2)c1	?	7.31µM	-	-	?	-
CCCC1=NN2C(=N)/C(=C\c3cc(C)n(-c4cccc(C)c4)c3C)C(=O)N=C2S1	-	-	-	-	?	-
CN(C)S(=O)(=O)c1cccc(NC(=O)Cc2ccc(Cl)cc2)c1	-	-	21µM	-	?	-
CCc1ccc(CN2C(=O)c3ccccc3C2C(=O)NC2CCCCCC2)cc1 (stereo not drawn)	.	-	-	.	.	-
SMILES	SW480 rereplic	KB-3-1 tox	KB-V1 MDR tox	TSG101-PTAP inh	MCF10A rereplic	PINK1 expr mod
O=C(Nc1nc(-c2cc(F)ccc2F)cs1)c1ccccn1	?	-	?	-	-	-
CCCn1c(NCc2ccco2)nc2ccccc21	-	-	21µM	.	-	-
Cc1cccc2cc(CN(Cc3ccco3)C(=O)c3cccs3)c(=O)[nH]c12	-	?	-	-	-	-
CCOC(=O)c1cccc(NC(=O)CCc2c(C)nc3cc(-c4ccc(Cl)cc4)nn3c2C)c1	.	-	-	.	.	-
CCN(c1ccccc1)S(=O)(=O)c1ccc(Cl)c(NC(=O)CN2CCCCCC2)c1	-	?	21µM	-	?	-
O=C(NC1CCCCC1)c1cc2ccccc2cc1O	18µM	?	-	-	-	?

Compound activity from PubChem.
